These sequences were tested on VDR:RXRa (NR concentration 270 nM, RXRa partner concentration 90 nM) (assay: PBM binding z-score (relative to random genomic background probes); higher = stronger binding; sequences stand for … in GC…GCGATTGACAGCGTAGAATGAAGG).
Experimental: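 Protein-binding microarray (Agilent 4x180K custom design, double-stranded 60-nt probes: 5' GC cap, 34-nt variable region, 24-nt constant primer region; full probe sequence given). Purified or IVT nuclear receptor:RXRα heterodimers (3:1 NR:RXRα, mostly 270:90 nM) or homodimers were incubated for 1 h in PBS with 2% milk and no ligand, then detected with Alexa488 antibodies. Fluorescence from o1-orientation probes (~5 replicates averaged) was converted to z-scores against 500 random hg19 background probes. Variable regions are seed direct-repeat (DR0–DR5) sites, all their single-nucleotide variants and half-site ablations.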

Row | Sequence | PBM binding z-score
1 | GCTTACGGGTCAAAGGTGATAGCATGAATAGAAT | 4.42
2 | GAATATAGGTAATACAAGGTGAAAGTCCGATTGT | 0.758
3 | ATCTCTAGATAAGACTCAGTTCAGTGAAGAACGC | 0.209
4 | AGATGTAGGTTATCGGGTCATTCAGTTTGCGCAT | 5.35
5 | TCAGACAGGTGAAGGTAACTCACGTACGCAGTCG | 0.473
6 | ATGTGTAGGTTATCGGGTCATTCAGTTTGCGCAT | 5.25
7 | CTCGAAAGGTCGGGTGAGGTGAGTATACGGATAA | 3.18
8 | CCTTACGGGTCACGAGGTTCTAGCACGACGAGCG | 6.18
9 | GCAGATAGGTAATACAAGGTGAAAGTCCGATTGT | 0.13
10 | ATCTCTAGGTAAATTTCAGTGAAAGATCGATAGA | 0.297
11 | ATCTCTAGGTAAAGATAGTTCAGTTAATGCAAAT | 1.21
12 | CCTACTGGGCCATTCAGAGGTCATTTATCATATG | 3.73
13 | CCAGACAGGTGAGAAGCTAACTCAGCCTCGATTA | -0.228
14 | TCTATTAGTGGATTAGGGCAACCGAAACAGCGGA | 0.547
15 | ACTAGCAGGCGAAGTTTGGGTCACTCAAACAAAG | 0.191
16 | ACTATTAGTTGAGACGAGGGAAACCGATAGGTTG | -0.364
17 | TCTATTAGTTGAAGGGCAAACGACGAGTCCGTTT | 1.45
18 | GCTGCTAGGTCACCTGATGGTCAGCTAAAGCTCG | 1.31
19 | CCTTACGGGTCTCGAGGTTATAGCACGACGAGCG | 0.479
20 | CCTACTGGGGCAAAGGTTACCATACTCAGTACGA | 1.86

Row | Sequence | PBM binding z-score
21 | GCTAGTTGGTCAGTAAACGGTCACACACCGGTCG | -0.0437
22 | AATACAGGGTCATCCTAGGCCAGAGTACGCACAG | 5.38
23 | ATCTCTAGGTAACAAGTTCAGAGAAAGAGAGGAC | 2.01
24 | CGAACTAGGTTATCCAGGACAGTGAATACATTGA | 1.57
25 | CGAACTAGGTCATTGACAGGACAGTGAGTAGTAA | 2.18
26 | CCTCGGACGACAGAAGGTCAGAGCTGTCCGCTTT | 0.84
27 | GCTTACGGGTCAAATGTTATAGCATGAATAGAAT | 3.64
28 | GCTAGTTGGTCAGTATAAGGTCACACACCGGTCG | 3.24
29 | CAAACTATGTCAAGGTCAAAGTCGGTTTGTGCCA | 4.83
30 | GCTGCTAGGTCAACTGATGCTCAGCTAAAGCTCG | 1.38
31 | CCTGCTGGGCCAAAGGTCATTGATTCCAATGCTC | 4.43
32 | ATCTCCAGGTAACCAAGTTCAGTGAATGCCGAAC | 4.4
33 | CCTGCTAGGTCATGGGCAGCTAATCTACAGTATG | 1.19
34 | AGAACGAGGGCACGCGGAGTTGATAGCAGAGTAG | 1.95
35 | GCTGCTACGTCAGGTTGGTCAGCTAACGGGTACG | -0.773
36 | CGAACTAGGTCAAGGACAATGAATCTCCGCACGC | 1.49
37 | CCTACTGGGCCATCAGGACATTGATATCAACGTT | -0.324
38 | CAAACTAGGACACCGGAAGGTCAAAGTCCGCATG | 3.3
39 | CGAACGAGGGCATGAGTTGATAGGAAATGCCGAT | 1.13
40 | AATATTAGTTGACTTAGGGCAACCGATACGACGC | 0.46

— the supplement of paper PMC6555819
